Unmarked numbers belong to inactive results.
System: Vero E6 infected with SARS-CoV-2
Experiment: inhibition of SARS-CoV-2 cytopathic effect; higher = more antiviral protection, active = above 15
Conditions: 48 h

## CCOc1ccccc1OCC1CNCCO1 (stereo not given) [viloxazine]
1 nM
  inhibition of SARS-CoV-2 cytopathic effect: 5.7%
8.33 nM
  inhibition of SARS-CoV-2 cytopathic effect: 7.03%
100 nM
  inhibition of SARS-CoV-2 cytopathic effect: 7.67%
833.33 nM
  inhibition of SARS-CoV-2 cytopathic effect: 2.71%
10000 nM
  inhibition of SARS-CoV-2 cytopathic effect: 3.05%

## NC[C@H]1O[C@H](O[C@H]2[C@H](O)[C@@H](O[C@H]3O[C@H](CO)[C@@H](O)[C@H](N)[C@H]3O)[C@H](N)C[C@@H]2N)[C@H](N)C[C@@H]1O [tobramycin]
1 nM
  inhibition of SARS-CoV-2 cytopathic effect: -1.08%
8.33 nM
  inhibition of SARS-CoV-2 cytopathic effect: 1.78%
100 nM
  inhibition of SARS-CoV-2 cytopathic effect: -0.88%
833.33 nM
  inhibition of SARS-CoV-2 cytopathic effect: 0.11%
10000 nM
  inhibition of SARS-CoV-2 cytopathic effect: 0.19%

## N=C(C[C@@H](O)COc1ccccc1-c1ccccc1)N1CCCCC1
1 nM
  inhibition of SARS-CoV-2 cytopathic effect: -5.21%
8.33 nM
  inhibition of SARS-CoV-2 cytopathic effect: -4.99%
100 nM
  inhibition of SARS-CoV-2 cytopathic effect: 0.04%
833.33 nM
  inhibition of SARS-CoV-2 cytopathic effect: -2.13%
10000 nM
  inhibition of SARS-CoV-2 cytopathic effect: -2.77%

## CN1CCN(CCCN2c3ccccc3Sc3ccc(S(=O)(=O)N(C)C)cc32)CC1 [thioproperazine]
1 nM
  inhibition of SARS-CoV-2 cytopathic effect: 0.81%
8.33 nM
  inhibition of SARS-CoV-2 cytopathic effect: 6.36%
100 nM
  inhibition of SARS-CoV-2 cytopathic effect: 5.52%
833.33 nM
  inhibition of SARS-CoV-2 cytopathic effect: 0.03%
10000 nM
  inhibition of SARS-CoV-2 cytopathic effect: 1.7%

## C[C@@H]1CN(c2c(F)c(N)c3c(=O)c(C(=O)O)cn(C4CC4)c3c2F)C[C@H](C)N1 [sparfloxacin]
1 nM
  inhibition of SARS-CoV-2 cytopathic effect: 2.08%
8.33 nM
  inhibition of SARS-CoV-2 cytopathic effect: 2.09%
100 nM
  inhibition of SARS-CoV-2 cytopathic effect: 0.77%
833.33 nM
  inhibition of SARS-CoV-2 cytopathic effect: -1.72%
10000 nM
  inhibition of SARS-CoV-2 cytopathic effect: -2.31%

## CCOC(=O)c1c(C)n(C)c2ccc(O)cc12 [mecarbinate]
1 nM
  inhibition of SARS-CoV-2 cytopathic effect: -0.79%
8.33 nM
  inhibition of SARS-CoV-2 cytopathic effect: -1.26%
100 nM
  inhibition of SARS-CoV-2 cytopathic effect: -2.84%
833.33 nM
  inhibition of SARS-CoV-2 cytopathic effect: -2.4%
10000 nM
  inhibition of SARS-CoV-2 cytopathic effect: -2.61%

## Cc1cc(Cn2cnc3c2C[C@@H](C(=O)O)N(C(=O)C(c2ccccc2)c2ccccc2)C3)ccc1N(C)C
1 nM
  inhibition of SARS-CoV-2 cytopathic effect: -2.45%
8.33 nM
  inhibition of SARS-CoV-2 cytopathic effect: -1.75%
100 nM
  inhibition of SARS-CoV-2 cytopathic effect: -3.61%
833.33 nM
  inhibition of SARS-CoV-2 cytopathic effect: -1.45%
10000 nM
  inhibition of SARS-CoV-2 cytopathic effect: 0.19%

## CS(=O)(=O)c1ccc(-c2cc(Br)sc2-c2ccc(F)cc2)cc1
1 nM
  inhibition of SARS-CoV-2 cytopathic effect: 3.29%
8.33 nM
  inhibition of SARS-CoV-2 cytopathic effect: -0.45%
100 nM
  inhibition of SARS-CoV-2 cytopathic effect: -5.25%
833.33 nM
  inhibition of SARS-CoV-2 cytopathic effect: -3.46%
10000 nM
  inhibition of SARS-CoV-2 cytopathic effect: -5.5%

## CCN1CCN(Cc2ccc(C(=O)Nc3ccc(C)c(Oc4ccc5c(c4)CC(=O)N5)c3)cc2C(F)(F)F)CC1
1 nM
  inhibition of SARS-CoV-2 cytopathic effect: -1.15%
8.33 nM
  inhibition of SARS-CoV-2 cytopathic effect: -1.24%
100 nM
  inhibition of SARS-CoV-2 cytopathic effect: 1.47%
833.33 nM
  inhibition of SARS-CoV-2 cytopathic effect: 3.18%
10000 nM
  inhibition of SARS-CoV-2 cytopathic effect: 56% (active)

## COCCOc1ccc(N2CCN(CCn3ncc4c3nc(N)n3nc(-c5ccco5)nc43)CC2)cc1 [preladenant]
1 nM
  inhibition of SARS-CoV-2 cytopathic effect: 1.43%
8.33 nM
  inhibition of SARS-CoV-2 cytopathic effect: 0.62%
100 nM
  inhibition of SARS-CoV-2 cytopathic effect: 3.21%
833.33 nM
  inhibition of SARS-CoV-2 cytopathic effect: 0.67%
10000 nM
  inhibition of SARS-CoV-2 cytopathic effect: 2.45%

## Nc1nccs1 [aminothiazole]
1 nM
  inhibition of SARS-CoV-2 cytopathic effect: -0.84%
8.33 nM
  inhibition of SARS-CoV-2 cytopathic effect: 1.04%
100 nM
  inhibition of SARS-CoV-2 cytopathic effect: 0.28%
833.33 nM
  inhibition of SARS-CoV-2 cytopathic effect: 2.14%
10000 nM
  inhibition of SARS-CoV-2 cytopathic effect: 1.48%

## N#Cc1cccc(-c2nc(-c3cccnc3)no2)c1
1 nM
  inhibition of SARS-CoV-2 cytopathic effect: -1.62%
8.33 nM
  inhibition of SARS-CoV-2 cytopathic effect: 0.72%
100 nM
  inhibition of SARS-CoV-2 cytopathic effect: -0.15%
833.33 nM
  inhibition of SARS-CoV-2 cytopathic effect: -1.08%
10000 nM
  inhibition of SARS-CoV-2 cytopathic effect: 2.85%

## COc1cc(/C=C(\C#N)C(N)=O)cc(CSc2nc3ccccc3s2)c1O [tyrphostin-AG-825]
1 nM
  inhibition of SARS-CoV-2 cytopathic effect: 2.84%
8.33 nM
  inhibition of SARS-CoV-2 cytopathic effect: 1.12%
100 nM
  inhibition of SARS-CoV-2 cytopathic effect: 0.69%
833.33 nM
  inhibition of SARS-CoV-2 cytopathic effect: -0.02%
10000 nM
  inhibition of SARS-CoV-2 cytopathic effect: 0.99%

## c1coc(CNc2ncnc3[nH]cnc23)c1 [kinetin]
1 nM
  inhibition of SARS-CoV-2 cytopathic effect: -0.75%
8.33 nM
  inhibition of SARS-CoV-2 cytopathic effect: 1.25%
100 nM
  inhibition of SARS-CoV-2 cytopathic effect: 1.35%
833.33 nM
  inhibition of SARS-CoV-2 cytopathic effect: 3.24%
10000 nM
  inhibition of SARS-CoV-2 cytopathic effect: 2.8%

## Clc1ccc([C@]23CNC[C@H]2C3)cc1Cl [amitifadine]
1 nM
  inhibition of SARS-CoV-2 cytopathic effect: 0.8%
8.33 nM
  inhibition of SARS-CoV-2 cytopathic effect: 2.82%
100 nM
  inhibition of SARS-CoV-2 cytopathic effect: 0.87%
833.33 nM
  inhibition of SARS-CoV-2 cytopathic effect: 1.86%
10000 nM
  inhibition of SARS-CoV-2 cytopathic effect: 3.82%

## CCOc1ccc(/C=C2\NCCc3cc(OCC)c(OCC)cc32)cc1OCC [drotaverine]
1 nM
  inhibition of SARS-CoV-2 cytopathic effect: 1.53%
8.33 nM
  inhibition of SARS-CoV-2 cytopathic effect: 2.33%
100 nM
  inhibition of SARS-CoV-2 cytopathic effect: -0.04%
833.33 nM
  inhibition of SARS-CoV-2 cytopathic effect: 2.62%
10000 nM
  inhibition of SARS-CoV-2 cytopathic effect: 0.78%

## CO[C@H]1/C=C/O[C@@]2(C)Oc3c(C)c(O)c4c(O)c(c(/C=N/N=C/N5CCCCC5)c(O)c4c3C2=O)NC(=O)/C(C)=C\C=C\[C@H](C)[C@H](O)[C@@H](C)[C@@H](O)[C@@H](C)[C@H](OC(C)=O)[C@@H]1C
1 nM
  inhibition of SARS-CoV-2 cytopathic effect: 5.27%
8.33 nM
  inhibition of SARS-CoV-2 cytopathic effect: 5.73%
100 nM
  inhibition of SARS-CoV-2 cytopathic effect: 6.01%
833.33 nM
  inhibition of SARS-CoV-2 cytopathic effect: 4.61%
10000 nM
  inhibition of SARS-CoV-2 cytopathic effect: 3.27%

## CC(C)C[C@H](NC(=O)CNC(=O)c1cc(Cl)ccc1Cl)B(O)O [ixazomib]
1 nM
  inhibition of SARS-CoV-2 cytopathic effect: -2.33%
8.33 nM
  inhibition of SARS-CoV-2 cytopathic effect: 2.02%
100 nM
  inhibition of SARS-CoV-2 cytopathic effect: 5.21%
833.33 nM
  inhibition of SARS-CoV-2 cytopathic effect: -11%
10000 nM
  inhibition of SARS-CoV-2 cytopathic effect: 22.9% (active)

Reference: the supplement of paper PMC13380429
